Compound activity: PubChem BioAssay, National Center for Advancing Translational Sciences (NCATS)
SKOV3 invasion: ovarian cancer metastasis inhibition, 3D TME model; AID 1963576; Potency, µM (series often up to 45.8 µM), inactives show at the highest dose activity change, negative = inhibition, hits mostly inhibitors; SKOV3ip1-GFP adhesion/invasion on 3D omental model, fluorescence; hit rate 0.1% among 46,000;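 further: plate controls were DMSO wells for no effect and tomatine positive control wells for full effect; nearly all actives have a fitted effect of over 65% in size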
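Primary human omental fibroblast/mesothelial 3D culture pre-formed 48 h. SKOV3ip1-GFP cells added with compounds (0.36-46 umol/L), incubated 2 h RT/16 h 37 C, fixed; GFP cells quantified at 488/509 nm.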
NTMT1 inhibitor: blocks human N-terminal methyltransferase 1 activity. Q9BV86. NTMT1 MTase-Glo SAH luminescence, purified enzyme. hit rate 2.5% among 59,000. Potency, µM (doses to about 114 µM), without a hit: at the top dose activity change, negative = inhibition, hits mostly inhibitors. AID 1645870;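 further: plate controls were DMSO vehicle for no effect and no enzyme for full effect; nearly all actives have a fitted effect of over 65% in size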
Target sequence (Q9BV86 whole entry, looked up): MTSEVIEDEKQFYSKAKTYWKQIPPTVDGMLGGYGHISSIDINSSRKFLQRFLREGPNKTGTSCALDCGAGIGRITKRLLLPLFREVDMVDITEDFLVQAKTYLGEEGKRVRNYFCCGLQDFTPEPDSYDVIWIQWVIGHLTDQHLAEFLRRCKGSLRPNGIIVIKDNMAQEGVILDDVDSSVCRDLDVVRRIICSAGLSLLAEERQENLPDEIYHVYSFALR
p53null 39C tox: p53 null cell cytotoxicity, nonpermissive temperature. AID 904. Potency, µM (doses to about 46.1 µM), for inactives: top-dose activity, negative = cell killing, usual class: cytotoxic. H1299 p53-null (neo) cells, 39C, ATPlite viability, 24 h. hit rate 0.97% among 55,000;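 further: 0% = DMSO only and -100% = full killing by 100 µM tamoxifen; nearly all actives have a fitted effect of over 50% in size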
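Cells seeded at 600/well, 37C overnight. Compound added (up to 46 uM), plates shifted to 39C for 24 hr. ATPlite added, luminescence read after 20 min at room temperature.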
p53null 32C kill: selectivity test: cytotoxicity in p53 null cells, permissive temperature. hit rate 0.62% among 55,000. H1299-neo p53 null cells, ATP luminescence, 24 h, 32C. Potency, µM (series often up to 46.1 µM), inactives show top-dose activity change, negative = cytotoxicity, usual class: cytotoxic. AID 903;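 further: 0% = DMSO only and -100% = full killing by 100 µM tamoxifen; nearly all actives have a fitted effect of over 55% in size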
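Overnight 37C seeding (600 cells/well) of H1299-neo preceded a 24 hr, 32C exposure to compounds up to 46 uM. ATP levels, read by luminescence after 20 min at RT, indicated surviving cells.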
* hit, by the source's call; i = inactive; ? = inconclusive; nt = no result given; ! = not confirmed by another sample; [ ] = remark or other dose. Many of the other results were omitted from the sample, so hits are more common in it than they were. The call rests on the fitted dose curve; in most records, active means well fitted curve in the direction sought with a large enough effect; inconclusive means small, poorly fitted or top-dose-only effect, or another doubt; inactive means no such curve, though single readings can be large; an effect the other way counts as inactive or inconclusive. Potency means the concentration at half of the fitted maximal effect.

SMILES	SKOV3 invasion	NTMT1 inhibitor	p53null 39C tox	p53null 32C kill
CCc1ccc(N(CC(C)C)S(=O)(=O)c2ccc(OCC3CCOCC3)c(CO)c2)cc1	nt	-2.1%	nt	nt
N#Cc1ccc(-c2ccc(-c3nc4ccccc4c(=O)[nH]3)o2)cc1	nt	-19.2%	nt	nt
O=C1c2ccccc2-[n+]2ccc3c([nH]c4ccccc43)c21	2.35µM*	44.7µM*	nt	nt
O=C(C1CC1)N1CCc2cc(Br)cc(S(=O)(=O)Nc3ccc(C(F)(F)F)cc3)c21	i	2.0%	15.8µM*	?
Cc1ccccc1CCNC(=O)c1cc2ccccn2n1	4.9%	nt	10µM*	?
CS(=O)(=O)c1ccc(C(=O)OCC(=O)N2CCN(Cc3ccccc3)CC2)cc1[N+](=O)[O-]	nt	-12.8%[57.5 µM]	nt	nt
COc1ccc(C(=O)Nc2noc3ccccc23)cc1	-1.7%	11.2µM*	6.31µM*	3.16µM*
Cc1ccc(CCNC(=O)c2cc3c(s2)-c2c(C)cccc2OC3)cc1	-20.1%	89.1µM*	-1.8%	2.0%
CCC(=O)Oc1ccc(-c2nc3ccccc3c(=O)o2)cc1	i	?	?	?
Cc1cc(N[S+](=O)([O-])c2ccc(NC(=O)Cc3ccccc3Cl)cc2)no1	nt	14.4%	nt	nt
CC(=O)c1cccc(Nc2nc(-c3cccc(C)c3)nc3ccccc23)c1	?	?	11.2µM*	?
O=C(N/N=C\c1cc(Cl)ccc1O)c1ccc(S(=O)(=O)N2CCCCC2)cc1	nt	nt	nt	7.08µM*
CC1CCCN(c2ncnc3c2cnn3-c2ccc(F)cc2)C1 (stereo not drawn)	-1.5%	-21.5%	?	2.82µM*
CN(C)CCC[C@@]1(c2ccc(F)cc2)OCc2cc(C#N)ccc21	nt	25.1µM*	nt	nt
Cc1cc(C)cc(NC(=O)c2cc(S(=O)(=O)N3CCCCCC3)cn2C)c1	10.6%	12.6%	-3.5%	-0.3%
Cc1cccc(N/C=C/C(=O)c2cccs2)c1C	nt	nt	nt	14.1µM*
Cc1cn2c(=O)cc(COC(=O)c3cccc(NC(=O)c4ccc(C(C)(C)C)cc4)c3)nc2s1	i	3.1%	0.794µM*	2.51µM*
CCCCCc1nn2cc(-c3ccccc3)nc2s1	i	?	15.8µM*	10µM*
Cc1ccc(N2CCC(CNc3nc(-c4ccccc4C(C)C)ncc3F)CC2)cn1	nt	3.5%	nt	nt
COc1cc(CNCCSc2nnnn2C)cc(Cl)c1OCc1ccccc1	i	-3.5%	-12.4%	7.6%
Cc1cc(C)c2c(N)c(C(=O)NCc3ccco3)sc2n1	nt	nt	-18.2%	-12.5%
c1ccc2c(-c3cnn4cc(-c5ccc(OCCN6CCOCC6)cc5)cnc34)ccnc2c1	nt	-15.0%[57.5 µM]	nt	nt
COC(=O)C[C@@H]1C(C(=O)O)=CO[C@@H](O[C@@H]2O[C@H](CO)[C@@H](O)[C@H](O)[C@H]2O)/C1=C\COC(=O)/C=C/c1ccc(O)c(OC)c1	nt	3.4%[12.6 µM]	nt	nt
Cc1ccc(S(=O)(=O)N(C)c2ccccc2C(=O)Nc2nc(-c3ccccc3)cs2)cc1	nt	2.0%[57.5 µM]	nt	nt
C#CC[N+](C)(C)CCCCCCCCCC	nt	nt	-12.8%	5.7%
SMILES	SKOV3 invasion	NTMT1 inhibitor	p53null 39C tox	p53null 32C kill
COc1ccc(N(Cc2ccccc2)C(=O)c2nc(S(C)(=O)=O)ncc2Cl)cc1	?	20.6%	11.2µM*	12.6µM*
COc1cc(NS(=O)(=O)c2cc(Br)cc3c2N(C(=O)C2CC2)CC3)cc(OC)c1	-0.5%	7.1%	?	7.94µM*
CC(C)(C)C(=O)N1N=CC[C@H]1c1ccccc1	nt	9.7%	nt	nt
CCCCC(C)(C)[C@H](O)C=C[C@H]1[C@H](O)CC(=O)[C@H]1CC=CCCCC(=O)O	-15.4%	50.1µM*	nt	nt
CSc1n[nH]c(NCc2ccc(C)cc2)n1	nt	nt	11.2µM*	20µM*
Cc1cccc(CNc2ncnc3ccc(-c4cccnc4)cc23)c1	nt	-10.2%	nt	nt
CC(=O)Nc1ccc(NC(=O)C2CCN(c3cnccn3)CC2)cc1	i	?	-3.5%	2.0%
O=C1c2ccccc2C(=O)C1(c1ccccc1)N1CCN(c2cccc(C(F)(F)F)c2)CC1	-19.9%	6.7%	10.5%	-3.8%
CCCn1c(/C=C/c2ccccc2)nc2ccccc21	-0.9%	?	?	15.8µM*
Cn1cc(C2=C(c3ccc(Cl)cc3Cl)C(=O)NC2=O)c2ccccc21	nt	2.4%	nt	nt
CCc1ccc(NC(=O)CSc2nnc3[nH]c(=O)cc(-c4ccccc4)n23)cc1	2.7%	-5.1%	?	2.51µM*
Cc1cc(Nc2ncnc3ccc(-c4ccc(CNCCS(C)(=O)=O)o4)cc23)ccc1Oc1ccn2ncnc2c1	12.7%	21.5µM*!	nt	nt
Cc1cc(=O)oc2c(C=O)c(O)ccc12	nt	9.2%[57.5 µM]	nt	nt
COc1ccc(CSc2nc3ncccc3[nH]2)cc1	i	?	11.2µM*	11.2µM*
Fc1ccc(-c2nnc(-c3ccc(Cl)cc3Cl)o2)cc1	nt	nt	11.2µM*	6.31µM*
CC1CCCN(C(=O)c2cc3ccc4cccnc4c3[nH]2)C1 (stereo not drawn)	-18.0%	?	2µM*	1µM*
CC1=C(C(=O)N(C)C)C(c2ccccc2Br)N=C(Nc2nc3ccccc3o2)N1 (stereo not drawn)	nt	5.2%[57.5 µM]	nt	nt
Cc1cc(-c2cnn3c(NCC4CC(C)(O)C4)cc(Oc4cccnc4)nc23)ccc1C(=O)NC1CC1 (stereo not drawn)	nt	9.4%[12.6 µM]	nt	nt
CC1=CC(=O)C(=C(C)C)CC2C(C)(O)CCC12O (stereo not drawn)	nt	-21.3%[57.5 µM]	nt	nt
Cc1cc(Nc2ncc(Cl)c(Nc3ccccc3S(=O)(=O)C(C)C)n2)c(OC(C)C)cc1C1CCNCC1	nt	14.1µM*	nt	nt
CN(Cc1ccccc1)C(=O)c1cc2c(s1)-c1ccc(Cl)cc1SC2	0.2%	-3.9%	2µM*	-6.6%
O=C(NCCc1ccccc1Cl)c1ccc2c(c1)nc1n2CCCCC1	?	-7.4%	2.51µM*	3.16µM*
Cc1ccc(-c2cc(C(=O)Nc3ccncc3)c3ccccc3n2)cc1C	nt	-0.2%	nt	nt
CO[C@@H](C(=O)N1Cc2[nH]nc(NC(=O)c3ccc(N4CCN(C)CC4)cc3)c2C1)c1ccccc1	13.2µM*	1.8%	nt	nt
FC(F)(F)c1ccccc1-c1nc(NCc2ccc(-c3cccnc3)cc2)c2ccccc2n1	nt	11.5%	nt	nt
SMILES	SKOV3 invasion	NTMT1 inhibitor	p53null 39C tox	p53null 32C kill
COc1ccc(N2CCN(C(=O)Nc3cccc(C(F)(F)F)c3)CC2)cc1	-0.8%	?	4.0%	-7.0%
O=C(NC1CCCCC1)c1ccc(S(=O)(=O)N2CCCC2)cc1	nt	nt	-5.4%	-1.1%
O=C(Nc1cccc(Cl)c1)c1cc(-c2ccc3c(c2)OCCO3)on1	-3.7%	?	?	?
COc1ccc(Cl)cc1NS(=O)(=O)c1cc(Br)cc2c1N(C(=O)C1CC1)CC2	i	4.2%	-0.4%	-0.1%
CC(C)[C@H]1C(=O)N[C@@H](CCCN=C(N)N)C(=O)NCC(=O)N[C@@H](CC(=O)O)C(=O)N[C@H](Cc2ccccc2)C(=O)N1C	nt	8.4%[57.5 µM]	nt	nt
CNC[C@H](O)c1ccc(O)c(O)c1	5.3%[92.2 µM]	55.5µM*!	nt	nt
Cc1ccc(NS(=O)(=O)c2cc(Br)cc3c2N(C(=O)C2CC2)CC3)cc1C	i	0.8%	-8.1%	19.8%
CCN1C(C(=O)c2ccccc2)=C(OC(=O)c2ccccc2OC)c2ccccc2S1(=O)=O	?	7.0%	12.6µM*	?
CN1CCN(c2ccc(Nc3nc(-c4ccncc4)nc4ccccc34)cc2F)CC1	nt	22.4µM*	nt	nt
